Results on five molecules are retold here after PubChem BioAssay.

Structures are written as SMILES. The source made the active and inactive calls.

Assay [1] deals with Albumin (Bos taurus) (UniProt P02769). Put plainly: bovine serum albumin binders on microarray, profiling panel, artefact control for SMM control protein annotation, biochemical, small-molecule microarray, Alexa647 label, 635/667 nm fluorescence (AID 1118).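 Further: score merges 667 nm emission intensity and signal-to-noise per printed compound spot.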 Particulars: BSA-A647 binding, fluorescence 635 nm, higher = more signal.
The nature of assay [2]: small-molecule microarray binders of probe aXIP, primary screen, biochemical, NeuroSMM set, 635/667 nm fluorescence (AID 1119).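 Further: probe is the protein aXip251-270 applied at 1 µg/mL to compound-printed slides; binding of probe to printed compounds measured as 667 nm fluorescence plus signal to noise.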 Particulars: higher = more signal, called active from +8 up or from −8 down.
The nature of assay [3]: small-molecule binders of probe aNOTCH3, primary screen, biochemical, small-molecule microarray, 635/667 nm fluorescence (AID 1120).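 Further: probe is a biotin-tagged antibody raised against NOTCH3 rather than NOTCH3 protein; score merges spot fluorescence near 667 nm with spot signal to noise.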 The settings on record: higher = more signal.
Assay [4] in a line: small-molecule binders of probe aNOTCH2, primary screen, biochemical, small-molecule microarray, 635/667 nm fluorescence (AID 1121).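 Further: score merges feature fluorescence read at 667 nm with its signal to noise.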 The settings on record: higher = more signal.
The target of assay [5] is Carbonic anhydrase 2 (Homo sapiens) (UniProt P00918). Put plainly: CAII small-molecule binders, profiling panel, biochemical, small-molecule microarray, Alexa647-labelled CAII (AID 1122). The settings on record: CAII-A647 binding fluorescence, higher = more signal.
Assay [6] is described as follows: COS7 lysate on small-molecule microarray, probe aHis, 635 nm (AID 1123).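 Further: z-score combines 667nm fluorescence intensity with signal-to-noise per printed compound spot.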 The settings on record: COS7 cell lysate, fluorescence, higher = more signal.
A short description of assay [7]: compound binding in COS7 lysate, probe aLAP1, primary screen, cell lysate, small-molecule microarray (AID 1124).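 Further: lysate comes from COS7 cells expressing LAP1 and is applied at 0.3 µg/mL; score merges spot fluorescence near 667 nm with signal-to-noise over triplicate slides.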 The settings on record: probe aLAP1, fluorescence, higher = more signal.
In assay [8] the test system is Sam68 (KHDRBS1). Kind of assay: Sam68 small-molecule binders, primary screen, biochemical, small-molecule microarray, 635 nm fluorescence (AID 1125).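 Further: score merges 667 nm channel intensity with signal to noise over triplicate slides.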 The settings on record: small-molecule microarray binding, higher = more signal.
The subject of assay [9] is Chordin-like protein 2 (CHRDL2). Kind of assay: CHRDL2 small-molecule binders, primary screen, biochemical, small-molecule microarray, 635 nm fluorescence (AID 1126).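 Further: printed compound slides probed with Chrdl2 protein at 4 µg/mL for 1 h at 4 C; score merges 667 nm emission intensity with signal to noise over three replicate slides.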 Particulars: small-molecule microarray binding, fluorescence 635 nm; higher = more signal.
In assay [10] the target is Concanavalin-A (Canavalia ensiformis) (UniProt P02866). Kind of assay: ConA small-molecule binders, primary screen, artefact control for SMM control protein annotation, biochemical, small-molecule microarray, Alexa647 label, 635 nm (AID 1127).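 Further: z combines 667 nm emission intensity with signal-to-noise across three replicate slides.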 Particulars: ConA-A647 binding fluorescence, higher = more signal.
A short description of assay [11]: anti-His antibody binders, primary screen, artefact control for SMM control protein annotation, biochemical, small-molecule microarray, 635 nm fluorescence (AID 1128).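 Further: score merges feature fluorescence with signal-to-noise for each printed compound spot.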 Particulars: anti-His Alexa647 antibody binding, higher = more signal.
Assay [12] deals with Human papillomavirus type 1a E7 protein (residues 1-88). Put plainly: HPV1a E7 small-molecule binders, primary screen, biochemical, small-molecule microarray, residues 1-88, 635 nm (AID 1129). The settings on record: small-molecule microarray binding, fluorescence 635 nm; higher = more signal.
For assay [13], the target named is Focal adhesion kinase 1 (Homo sapiens) (UniProt Q05397). Put plainly: small-molecule microarray binders of FAK, primary screen, biochemical, 635/667 nm fluorescence, BSA, DTT (AID 1130).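 Further: composite of spot emission at 667 nm and signal to noise over triplicate slides.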 Particulars: PTK2 binding, 635 nm fluorescence, higher = more signal.
Assay [14] deals with Fibrinogen (Alexa647-labelled). Put plainly: fibrinogen binders on compound microarrays, profiling panel, artefact control for SMM control-protein annotation, biochemical, small-molecule microarray, 635/667 nm fluorescence (AID 1131).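 Further: z-score merges 667 nm fluorescence with per-spot signal-to-noise over triplicate slides.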 The settings on record: fibrinogen-A647 binding fluorescence, higher = more signal.
For assay [15], the target named is Follistatin (Homo sapiens) (UniProt P19883). Put plainly: follistatin binders on small-molecule microarrays, primary screen, biochemical, small-molecule microarray, 635/667 nm fluorescence (AID 1132). The settings on record: FST binding, 635 nm fluorescence, higher = more signal.
Assay [16] deals with Fibroblast growth factor 2 (Homo sapiens) (UniProt P09038). Put plainly: FGF2 binders on small-molecule microarrays, primary screen, biochemical, small-molecule microarray, 635/667 nm fluorescence (AID 1133). Particulars: small-molecule microarray binding, FGF2, fluorescence 635/667; higher = more signal.
Assay [17] can be described thus: mitochondrial membrane potential change in A549 cells, profiling panel, cell-based, JC-1 fluorescence, basal, 24 h, 100 nL (AID 1138).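 Further: A549 lung adenocarcinoma cells under basal conditions with no added stimulus; test concentration not given here.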 The settings on record: higher = more signal.
Assay [18] relates to Lefty1. Put plainly: Lefty1 binders on small-molecule microarrays, primary screen, biochemical, small-molecule microarray, 635/667 nm fluorescence (AID 1139). Particulars: small-molecule microarray binding, fluorescence 635/667; higher = more signal.
Assay [19] relates to wheat germ agglutinin (Triticum aestivum), Alexa647-labelled. Kind of assay: wheat germ agglutinin binders on compound microarrays, profiling panel, artefact control for SMM control-protein annotation, biochemical, small-molecule microarray, 635/667 nm fluorescence (AID 1140).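 Further: score merges 667 nm feature emission with signal to noise over triplicate slides.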 The settings on record: WGA-A647 binding, 635 nm fluorescence, higher = more signal.
The target in assay [20] is Luciferin 4-monooxygenase (Photinus pyralis) (UniProt P08659). Kind of assay: firefly luciferase enzyme inhibitors, primary screen, biochemical, luminescence, purified enzyme, 2006 set (AID 1141).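 Further: cell-free assay with purified firefly luciferase at 100 ng per well in PBS; test concentration not given here.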 The settings on record: SteadyGlo luminescence, 30 min, higher = more signal, called active from +8 up or from −8 down.
Sequence of Luciferin 4-monooxygenase (Photinus pyralis) (P08659 whole entry, looked up): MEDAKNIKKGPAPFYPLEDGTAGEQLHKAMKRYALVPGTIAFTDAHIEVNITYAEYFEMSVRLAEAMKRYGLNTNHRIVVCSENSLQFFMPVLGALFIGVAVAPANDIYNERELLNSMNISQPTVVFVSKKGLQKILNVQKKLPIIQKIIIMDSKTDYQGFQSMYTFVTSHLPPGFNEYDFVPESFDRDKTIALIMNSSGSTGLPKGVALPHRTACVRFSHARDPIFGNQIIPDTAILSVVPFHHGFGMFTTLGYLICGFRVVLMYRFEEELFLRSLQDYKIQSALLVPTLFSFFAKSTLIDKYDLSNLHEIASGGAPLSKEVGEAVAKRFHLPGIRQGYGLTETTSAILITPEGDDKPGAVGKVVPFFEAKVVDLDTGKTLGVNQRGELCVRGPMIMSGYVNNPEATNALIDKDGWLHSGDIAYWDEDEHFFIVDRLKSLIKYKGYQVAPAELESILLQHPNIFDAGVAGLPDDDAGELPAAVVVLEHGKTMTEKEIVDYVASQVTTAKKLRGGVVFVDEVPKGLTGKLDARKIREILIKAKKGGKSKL

Sequence of Fibroblast growth factor 2 (Homo sapiens) (P09038 whole entry, looked up): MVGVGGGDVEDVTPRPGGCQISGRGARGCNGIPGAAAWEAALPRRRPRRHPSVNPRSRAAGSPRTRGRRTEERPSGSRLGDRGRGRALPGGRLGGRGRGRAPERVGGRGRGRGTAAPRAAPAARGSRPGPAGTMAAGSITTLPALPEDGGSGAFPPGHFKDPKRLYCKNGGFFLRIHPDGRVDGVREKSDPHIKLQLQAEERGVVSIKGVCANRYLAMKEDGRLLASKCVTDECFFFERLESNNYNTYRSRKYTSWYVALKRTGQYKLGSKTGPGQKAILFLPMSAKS
Sequence of Follistatin (Homo sapiens) (P19883 whole entry, looked up): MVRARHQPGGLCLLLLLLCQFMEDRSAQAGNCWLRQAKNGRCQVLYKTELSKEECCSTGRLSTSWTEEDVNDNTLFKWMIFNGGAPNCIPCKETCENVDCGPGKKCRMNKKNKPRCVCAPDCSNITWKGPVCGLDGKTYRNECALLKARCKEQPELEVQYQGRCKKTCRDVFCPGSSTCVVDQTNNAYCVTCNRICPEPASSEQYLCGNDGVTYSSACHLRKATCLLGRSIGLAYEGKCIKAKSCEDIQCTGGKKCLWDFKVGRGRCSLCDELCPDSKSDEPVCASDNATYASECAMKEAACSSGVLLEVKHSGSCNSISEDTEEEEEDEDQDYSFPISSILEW
Sequence of Focal adhesion kinase 1 (Homo sapiens) (Q05397 whole entry, looked up): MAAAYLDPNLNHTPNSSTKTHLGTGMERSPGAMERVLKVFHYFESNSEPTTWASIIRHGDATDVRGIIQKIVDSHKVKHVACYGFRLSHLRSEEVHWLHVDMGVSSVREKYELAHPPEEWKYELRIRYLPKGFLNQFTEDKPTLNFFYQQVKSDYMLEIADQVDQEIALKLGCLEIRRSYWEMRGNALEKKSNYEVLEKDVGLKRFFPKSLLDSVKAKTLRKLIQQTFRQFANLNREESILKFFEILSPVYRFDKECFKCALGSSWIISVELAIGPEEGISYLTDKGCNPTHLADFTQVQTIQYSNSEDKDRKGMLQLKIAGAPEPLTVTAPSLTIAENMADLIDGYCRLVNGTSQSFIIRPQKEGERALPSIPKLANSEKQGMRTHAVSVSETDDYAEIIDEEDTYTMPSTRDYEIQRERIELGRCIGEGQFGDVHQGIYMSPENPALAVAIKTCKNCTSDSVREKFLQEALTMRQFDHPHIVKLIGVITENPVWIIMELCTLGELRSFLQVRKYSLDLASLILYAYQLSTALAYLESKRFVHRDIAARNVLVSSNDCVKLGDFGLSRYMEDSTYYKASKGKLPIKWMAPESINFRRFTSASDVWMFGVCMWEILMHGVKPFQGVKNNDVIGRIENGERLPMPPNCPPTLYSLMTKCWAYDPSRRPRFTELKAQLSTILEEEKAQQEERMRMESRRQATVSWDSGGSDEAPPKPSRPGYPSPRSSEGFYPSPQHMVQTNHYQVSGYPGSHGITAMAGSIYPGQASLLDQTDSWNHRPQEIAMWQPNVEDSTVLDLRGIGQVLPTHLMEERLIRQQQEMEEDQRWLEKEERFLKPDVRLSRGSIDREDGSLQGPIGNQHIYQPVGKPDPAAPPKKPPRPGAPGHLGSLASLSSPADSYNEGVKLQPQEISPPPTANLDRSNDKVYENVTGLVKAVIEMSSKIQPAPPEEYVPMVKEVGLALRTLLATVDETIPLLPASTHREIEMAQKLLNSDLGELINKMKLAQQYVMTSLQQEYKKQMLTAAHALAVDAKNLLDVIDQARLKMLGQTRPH
Sequence of Concanavalin-A (Canavalia ensiformis) (P02866 whole entry, looked up): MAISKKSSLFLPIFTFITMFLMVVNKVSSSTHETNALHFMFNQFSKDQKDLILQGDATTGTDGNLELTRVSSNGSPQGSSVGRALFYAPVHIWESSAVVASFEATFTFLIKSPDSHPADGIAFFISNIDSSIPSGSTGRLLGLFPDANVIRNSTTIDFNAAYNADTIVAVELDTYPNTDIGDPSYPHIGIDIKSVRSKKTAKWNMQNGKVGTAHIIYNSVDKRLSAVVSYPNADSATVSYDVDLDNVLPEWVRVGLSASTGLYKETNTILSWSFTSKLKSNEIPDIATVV
Sequence of Albumin (Bos taurus) (P02769 whole entry, looked up): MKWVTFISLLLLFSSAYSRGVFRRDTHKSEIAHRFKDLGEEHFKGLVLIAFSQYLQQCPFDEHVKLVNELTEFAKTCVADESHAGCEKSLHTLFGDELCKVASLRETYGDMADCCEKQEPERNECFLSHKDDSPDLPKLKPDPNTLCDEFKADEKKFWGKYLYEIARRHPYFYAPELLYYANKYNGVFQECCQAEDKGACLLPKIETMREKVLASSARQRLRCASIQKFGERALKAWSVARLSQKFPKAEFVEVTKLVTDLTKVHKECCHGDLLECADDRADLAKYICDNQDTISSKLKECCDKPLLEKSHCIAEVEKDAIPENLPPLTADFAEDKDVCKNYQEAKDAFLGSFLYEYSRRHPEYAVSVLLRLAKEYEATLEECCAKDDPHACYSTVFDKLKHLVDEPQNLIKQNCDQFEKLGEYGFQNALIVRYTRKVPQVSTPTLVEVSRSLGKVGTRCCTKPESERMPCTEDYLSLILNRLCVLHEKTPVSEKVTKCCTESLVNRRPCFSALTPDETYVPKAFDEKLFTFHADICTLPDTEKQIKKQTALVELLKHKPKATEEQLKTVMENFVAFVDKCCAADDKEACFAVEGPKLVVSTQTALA

As to `COc1cccc([C@@H]2[C@@H](C)CC[C@H]3C(=O)N(C)[C@@H](C(C)C)C(=O)N23)c1`, the composite z-score was -0.199 in assay [1]; -0.0111 in [3]; -0.181 in assay [4]; -0.155 in assay [5]; 0.0706 in assay [6]; -0.343 in [7]. The composite z-score in [8] is 0.346; in assay [9], 0.466; in [10], 0.416; in assay [11], 0.381; in [12], 0.694; in [13] it was 1.24. Moreover, the composite z-score was -0.0271 in [14]; 0.388 in assay [15]; 0.348 in [16]; 0.915 in [18]; 0.168 in assay [19]. Also, in [2], the composite Z-score is 0.4 (inactive). For the same molecule, the z-score is 1.68 in assay [17] and -1.56 (inactive) in assay [20].
Regarding `COc1ccc([Si](C)(C)[C@@H]2[C@@H](CCO)O[C@]3(C(=O)N(Cc4ccccc4)c4ccccc43)[C@H]2C)cc1`, the composite z-score in assay [1] is 0.152; in [3] it was -0.113; in assay [4], -0.125; in [5] it was -0.0193; in assay [6], 0.141; in [7] it was 0.0521. The composite z-score is 0.555 in assay [8]; -0.0822 in [9]; 0.421 in [10]; 1.42 in assay [11]; 0.319 in assay [12]; 0.331 in [13]. For the same molecule, the composite z-score in [14] was -0.153; in assay [15] it was 0.32; in assay [16], 1.21; in assay [18] it was 0.32; in assay [19], -0.139. In addition, the composite Z-score in assay [2] was 0.158 (inactive). In addition, the results for the z-score in assay [17] and in assay [20] were -0.234 and -0.238 (inactive), respectively.
For the molecule `COc1ccc([Si](C)(C)[C@H]2[C@H](CC(=O)N(CCO)Cc3ccccc3)O[C@@]3(C(=O)N(C)c4ccccc43)[C@@H]2C)cc1`, the composite z-score in assay [1] is 0.748; in [3], 0.0833; in [4], -0.155; in assay [5], 0.384; in assay [6], 0.136; in assay [7], 0.177. Moreover, the composite z-score stood at 1.05 in assay [8]; 1.21 in [9]; 0.664 in [10]; 1.62 in [11]; 1.08 in assay [12]; 0.711 in assay [13]. Further, the composite z-score in [14] is -0.0177; in [15], 1.06; in [16], 1.01; in assay [18] it was 1.11; in [19], -0.0039. In [2], the composite Z-score was -0.0798 (inactive). Also, the z-score in [17] is 1.61; in [20], 0.59 (inactive).
Turning to `COC(=O)Cn1c(C(=O)N2CCCC2)cc2c1C[C@H]1CN(C(=O)c3ccccc3)[C@@](Cc3ccccc3)(C(=O)OC)[C@@H]21`, the composite z-score in [1] is 1.06; in assay [3], -0.0647; in assay [4] it was 0.0292; in assay [5], 0.752; in [6], 1.99; in [7], -0.263. Moreover, the composite z-score in assay [8] was 0.185; in assay [9], -1.13; in assay [10], 0.831; in assay [11], 1.64; in assay [12], 0.684; in assay [13], 0.714. Also, the composite z-score is 1.01 in [14]; 0.0488 in [15]; -0.684 in assay [16]; 0.142 in assay [18]; 1.43 in assay [19]. Also, the composite Z-score in [2] was 0.0529 (inactive). Also, the values for the z-score in assay [17] and in [20] were 0.367 and 0.659 (inactive), respectively.
For `NC(=O)[C@H]1[C@@H]2C(=O)O[C@@H](c3ccccc3)[C@@H](c3ccccc3)N2[C@@H](c2ccc(O)cc2)[C@]12C(=O)Nc1ccc(C#CCCO)cc12`, the composite z-score was 0.0103 in assay [1]; -0.125 in assay [3]; -0.0645 in assay [4]; 0.72 in assay [5]; -0.119 in [6]; 0.0482 in assay [7]. Besides, the composite z-score in assay [8] was -1.09; in assay [9], -0.92; in assay [10], -1.78; in assay [11], 2.14; in assay [12], -1.66; in assay [13], -0.574. The composite z-score in [14] is -1.74; in [15], -0.458; in [16], -0.581; in assay [18], -0.997; in assay [19], -1.4. For the same molecule, in assay [2], the composite Z-score was 0.049 (inactive). For the same molecule, the z-score in assay [17] was -1.14; in [20], -0.0824 (inactive).
